# From PubChem BioAssay
# Sampled rows, rich in hits. Any-hit rate of the full collection: about 1.5%.
# Tb PFK inh: inhibitors of T. brucei phosphofructokinase. O15648. T. brucei PFK, ADP-Glo luminescence. Potency, µM (highest dose often 57.5 µM), inactives show at the highest dose activity, negative = inhibition, usual class: inhibitors. hit rate 0.17% among 330,000. AID 485367;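 also: potency is read from the fitted curve at half-maximal effect; 0% = uninhibited 1x PFK enzyme wells and -100% = no-enzyme wells; nearly all actives have a fitted effect of over 60% in size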
# Target sequence (O15648 whole entry, looked up): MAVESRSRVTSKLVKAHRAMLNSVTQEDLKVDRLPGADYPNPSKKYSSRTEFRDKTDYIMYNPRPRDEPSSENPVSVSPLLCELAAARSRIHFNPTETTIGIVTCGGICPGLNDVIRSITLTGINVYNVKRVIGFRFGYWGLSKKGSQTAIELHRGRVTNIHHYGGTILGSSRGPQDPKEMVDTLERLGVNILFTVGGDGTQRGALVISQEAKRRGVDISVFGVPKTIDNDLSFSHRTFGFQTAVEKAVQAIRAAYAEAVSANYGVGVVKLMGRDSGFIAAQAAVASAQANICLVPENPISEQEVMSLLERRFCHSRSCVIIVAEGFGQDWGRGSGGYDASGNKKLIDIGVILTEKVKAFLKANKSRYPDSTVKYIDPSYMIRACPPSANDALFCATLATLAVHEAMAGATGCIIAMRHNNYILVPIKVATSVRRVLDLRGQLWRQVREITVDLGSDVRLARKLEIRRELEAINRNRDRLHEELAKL
#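 ADP-Glo luminescence quantified ADP after 45 min at room temperature, with 1.25 nM T. brucei PFK, 0.1 mM ATP and 0.5 mM fructose-6-phosphate in pH 8.0 TEA buffer. qHTS titrations up to 57 µM; curves classified by quality.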
# FEN1 inh-1: inhibitors of human flap endonuclease 1; AID 588795; Potency, µM (top dose mostly 114 µM), inactives show top-dose activity change, negative = inhibition, usual class: inhibitors; hit rate 0.35% among 390,000; P39748; Recombinant FEN1 flap cleavage, fluorescence, 15 min; also: potency is read from the fitted curve at half-maximal effect; % is scaled to controls: 0 for no effect and ±100 for the full control effect; nearly all actives have a fitted effect of over 65% in size
#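 With each library titrated from low to high concentration, compounds met 10 nM FEN1 for 15 min at room temperature before 50 nM substrate was added; readings at 0 and 15 min fed four-parameter Hill curve fits.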
# PGK inhibitor: inhibitors of T. brucei phosphoglycerate kinase. P07378. PGK/GAPDH coupled, Kinase-Glo luminescence, 60 min. Potency, µM (series often up to 57.5 µM), without a hit: at the highest dose activity change, negative = inhibition, most hits filed as inhibitors. hit rate 0.043% among 380,000. AID 602233; also: potency is read from the fitted curve at half-maximal effect; % is scaled to controls: 0 for no effect and ±100 for the full control effect; nearly all actives have a fitted effect of over 60% in size
#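 Recombinant glycosomal PGK reaction used 1,3-bisphosphoglycerate generated in-well by GAPDH (100nM final) in 100mM TEA pH 7.6, 5mM MgCl2, 0.01% Tween-20. After 60 minutes at room temperature, ATP was read by Kinase-Glo Plus luminescence end-point.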
# PI5P4K alpha inh: PI5P4K alpha (human) kinase inhibition | PI5P4Kalpha enzyme, ADP-Glo luminescence, 60 min; active compounds read low | hit rate 1.2% among 330,000 | max response, % | AID 652105 | P48426; active = max response of -50% or lower; inconclusive = between -30% and -50%; inactive = -30% or higher; also: value at the top dose of about 77 µM; % is scaled to controls: 0 for no effect and ±100 for the full control effect
#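 Controls without substrate or without enzyme flank wells where PI5P4Kalpha converts substrate using 5 microM ATP (final). Incubation lasts 60 minutes at room temperature; ADP formed is read by ADP-Glo luminescence.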
# TDP1 block: blocks human tyrosyl-DNA phosphodiesterase 1; Q9NUW8; recombinant TDP1, AlphaScreen DNA substrate cleavage; Potency, µM (series often up to 130 µM), inactives show at the top dose activity change, negative = inhibition, usual class: inhibitors; hit rate 0.28% among 350,000; AID 485290; also: potency is read from the fitted curve at half-maximal effect; % is scaled to controls: 0 for no effect and ±100 for the full control effect; nearly all actives have a fitted effect of over 40% in size
#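 AlphaScreen read-out: signal falls as enzyme removes the 3' tyrosine-FITC from a 5'-biotinylated DNA oligo (15 nM, 5 min, RT). Enzyme was E. coli-made recombinant Tdp1 at 1 nM, exposed to compound for 15 min beforehand; beads 10 ug/ml, 10 min.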
# WRN helicase inh-1: inhibitors of human WRN helicase | AID 651768 | Potency, µM (top dose mostly 114 µM), for the others: top-dose activity change, negative = inhibition, actives largely listed as inhibitors | Q14191 | WRN helicase unwinding, fluorescent forked duplex, kinetic | hit rate 0.46% among 360,000; also: potency is read from the fitted curve at half-maximal effect; % is scaled to controls: 0 for no effect and ±100 for the full control effect; nearly all actives have a fitted effect of over 55% in size
#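 Primary qHTS, 1536-well format. 20 nM WRN + compound, 15 min RT; start with 100 nM forked fluorophore/quencher duplex, 2 mM ATP (final); kinetic read ex 525/em 598 nm.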
# FEN1 inh-2: confirmation of human FEN1 inhibitors. shares compounds with FEN1 inh-1. FEN1 flap cleavage, TAMRA/BHQ2 fluorogenic DNA substrate. Potency, µM, usual class: inhibitors. hit rate 79% among 880; also: potency is read from the fitted curve at half-maximal effect; nearly all actives have a fitted effect of over 60% in size
# WRN helicase inh-2: WRN helicase inhibition, cherry-pick retest. shares compounds with WRN helicase inh-1. AID 720497. WRN helicase DNA unwinding, fluorescence kinetic. hit rate 63% among 610. Potency, µM (top dose mostly 57.1 µM), without a hit: at the highest dose activity, negative = inhibition, most hits filed as inhibitors; also: potency is read from the fitted curve at half-maximal effect; nearly all actives have a fitted effect of over 65% in size
# TO DNA binding: counter-screen for WRN helicase inhibitors: DNA binding; shares compounds with WRN helicase inh-1; thiazole orange DNA binding displacement, fluorescence; Potency, µM (doses to about 57.1 µM), inactives show at the top dose activity change, negative = inhibition, hits mostly inhibitors; hit rate 10% among 610; AID 720499;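 also: drop in dye fluorescence marks compound binding to DNA; potency is read from the fitted curve at half-maximal effect; % is scaled to controls: 0 for no effect and ±100 for the full control effect; nearly all actives have a fitted effect of over 60% in size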
# BLM helicase inh: BLM helicase inhibition, WRN selectivity check; AID 720503; hit rate 60% among 610; Potency, µM (doses to about 57.1 µM), for the others: at the top dose activity change, negative = inhibition, actives largely listed as inhibitors; Recombinant BLM helicase DNA unwinding, red fluorescence; shares compounds with WRN helicase inh-1; also: potency is read from the fitted curve at half-maximal effect; nearly all actives have a fitted effect of over 60% in size
# Active calls of the source: *; ? = inconclusive; . = no result given; [ ] = dose if it differs, or a comment. Unless noted, calls follow the shape of the dose curve; as a rule, active = well fitted curve in the direction sought with a large enough effect; inconclusive = small, poorly fitted or top-dose-only effect, or another doubt; inactive = no such curve, though single readings can be large; an effect the other way counts as inactive or inconclusive.
SMILES,Tb PFK inh,FEN1 inh-1,PGK inhibitor,PI5P4K alpha inh,TDP1 block,WRN helicase inh-1,FEN1 inh-2,WRN helicase inh-2,TO DNA binding,BLM helicase inh
CCOc1cc(C(c2c(O)nc(SC)[nH]c2=O)c2c(O)nc(SC)[nH]c2=O)ccc1O,.,2.6%,-0.3%,?,.,?,.,.,.,.
COc1cc(/C=C2\SC(=S)N(NC(=O)c3ccc(O)c(OC)c3)C2=O)ccc1O,-20.1%,?,-18.7%,?,.,39.8µM*,42.6*,19.2µM*,-0.7%,19.2µM*
COc1ccc(NC(=O)c2cc3c(-c4ccc(OC)c(OC)c4)nn(C)c3s2)cc1OC,0.1%,11.2µM*,5.3%,0.4,7.6%,11.9µM*,10.7*,13.6µM*,-9.5%,13.6µM*
O=C1/C(=C\c2cc([N+](=O)[O-])ccc2O)SC(=S)N1Cc1ccc(Cl)cc1,-10.8%,22.4µM*,.,?,.,5.97µM*,37.9*,5.41µM*,20.7%,3.04µM*
N#CNC(=O)c1ccc(-n2cccc2/C=C2\NC(=O)N(CC(=O)Nc3ccc(F)cc3)C2=O)cc1,.,.,.,.,.,.,33.8*,6.07µM*,9.61µM*,3.83µM*
O=C1NC2c3c(Cl)sc(Cl)c3C(=O)C2O1 (centres undefined),.,?,?,?,.,2.38µM*,?,15.2µM*,-18.2%,1.36µM*
C=CCn1c(SCc2c(C)noc2C)nc2cc(C(=O)O)ccc2c1=O,-2.9%,8.5%,0.8%,.,3.0%,1.3%,.,.,.,.
O=C(O)Cc1ccc(N=Nc2c(O)c(C(=O)O)cc3ccccc23)cc1,-1.0%,50.1µM*,?,-73.4*,1.3%,25.1µM*,67.5*,19.2µM*,?,17.1µM*
O=C(Cc1nnc(NC(=O)c2ccccc2)s1)N/N=C/c1ccc(O)cc1,-2.3%,-9.7%,-0.8%,-28.1,.,-5.9%,.,.,.,.
Cc1ccc(-c2[nH]ncc2CNCc2ccc(CN(C)C)cc2)cc1,.,-2.6%,.,.,0.2%,.,.,.,.,.
CN(C)/C=C1\SC(=S)N(c2ccc(Br)cc2)C1=O,-3.1%,?,0.8%,0.3,4.3%,?,33.8*,24.1µM*,2.8%,21.5µM*
O=c1c2ccccc2nc2sc(Nc3cccc(N4CCNCC4)c3)nn12,.,.,.,.,.,.,33.8*,21.5µM*,-25.1%,?
CC(C)(C)n1ncc2c(=O)n(Cc3cc(C(F)(F)F)ccc3Cl)cnc21,.,-25.6%,.,.,.,.,.,.,.,.
COC(=O)c1ccc(Cl)cc1NC(=O)N1CC=C(c2c[nH]c3ccccc23)CC1,.,-19.0%,1.2%,.,5.6%,.,.,.,.,.
O=[N+]([O-])c1cc2ccccc2c(O)c1O,.,.,?,?,.,?,15.1*,12.1µM*,-9.9%,0.681µM*
CC(C)(C)n1ncc2c(=O)n(Cc3ccc(-c4ccccc4C#N)cc3)cnc21,.,0.2%,.,.,.,.,.,.,.,.
CCN(CC)Cc1cc(Nc2c3ccccc3nc3c4ccccc4n(C)c23)cc(CN(CC)CC)c1O,.,28.2µM*,7.1%,-18.2,.,?,19*,17.1µM*,38.3µM*,-19.4%
CC(/C=N/NC(=O)Cc1cccs1)=C\c1ccco1,-4.2%,9.3%,-8.4%,-15.5,3.0%,-13.0%,.,.,.,.
O=C(O)c1ccc(-n2cccc2/C=N\NC(=O)c2cc3cc(Br)ccc3o2)cc1,-29.1%,?,?,-92.7*,1.12µM*,39.8µM*,?,15.2µM*,-19.0%,5.41µM*
COc1ccc(-n2c(O)c(/C=N/Nc3nc(C)cc(C)n3)c3ccccc3c2=O)cc1OC,0.1%,2.4%,-2.0%,10.3,10.1%,-33.7%,.,.,.,.
